Among all 110,000 compounds or so, about 420 (0.38%) were called active. The sample holds actives, similar compounds and a random draw of the others, so the mix is not that of the screen. Rule as the data show it: active = inhibition above about 30% (passing the limit was not always enough); inconclusive = no clear call, values can overlap the other calls.
Tested on: RmlC (dTDP-4-dehydrorhamnose 3,5-epimerase) and RmlD (dTDP-4-dehydrorhamnose reductase), coupled enzyme assay
Assay: RmlC and RmlD coupled enzyme inhibitors, primary screen, biochemical, 384-well, compound mixtures, retest (AID 1532)
Conditions: 384-well mixture HTS, at 5.5 µM, stronger effect = higher value
[1] = measured here: mean retest inhibition

With `CCN1C(=O)N[C@@H](CCc2ccccc2)C(C(=O)OC)=C1C` the inhibition was 4.12% (inactive).

With `CN1CCN(C(CNS(=O)(=O)c2cccs2)c2cccnc2)CC1` (configuration not stated) the inhibition was -1.39% (inactive).

With `C=C1CCN([C@@H](Cc2ccccc2)C(=O)N2CCOCC2)S(=O)(=O)c2ccccc21` the inhibition was -7.13% (inactive).

`CC(C)(C)CN1C(=O)C(=O)NC[C@H]1Cc1cccc2ccccc12` was tested, and the inhibition was -1.48% (inactive).

In the case of `C#CCCOC(=O)N1C2=NC(C(=O)OC)=C(C(=O)OC)[C@@H]3N(C)c4ccc(OC)cc4[C@]23C[C@H]1C(=O)OC`, the inhibition is reported as -9.08% (inactive).

`N#CCc1c(C#N)c(N)nc(N2CCCC2)c1C#N` was tested, and the inhibition was 14.6% (inactive).

`COC(C[C@H](O)CC(=O)[C@@H](C)OCc1ccccc1)OC` was tested, and the inhibition was 5.9% (inactive).

`O=C1N[C@H](Cc2ccccc2)C(=O)N[C@H]1Cc1cn(S(=O)(=O)c2ccccc2)c2ccccc12` was tested, and the inhibition was -14.5% (inactive).

`NC(=O)CC(NC(=O)Cc1cccc2ccccc12)c1ccc(NCc2cc(F)ccc2F)c([N+](=O)[O-])c1` (configuration not stated) was tested, and the inhibition was -7.96% (inactive).

With `COc1ccc(CNC(=O)C2(CC3CC(c4ccccc4)=NO3)CCN(C(=O)c3cccc(O)c3)CC2)cc1` (configuration not stated) the inhibition was -4.7% (inactive).

For `COC(=O)Cc1cc(=O)oc2c(C)c(O)ccc12`, the inhibition was 115% (active) and the inhibition [1] was 108%.

For `CC(C)[C@@H]1NC(=O)c2cc([N+](=O)[O-])cc(I)c2NCCC[C@@H](C(=O)NC(CC(=O)O)C(N)=O)NC(=O)[C@H](CO)NC1=O` (some centres not stated), the inhibition was -19.9% (inactive).

With `COc1ccc(OC)c2[nH]c(=O)c(CCNC(=O)C(C)(C)C)cc12` the inhibition was 8.84% (inactive).

`C#CCO[C@@H]1C[C@H](n2cnc3c(=O)[nH]c(NC(=O)C(C)C)nc32)O[C@@H]1CO` was tested, and the inhibition was 17.4% (inactive).

`CCOC(=O)c1ccccc1NC(=O)c1c(N)n(C)c(=O)[nH]c1=O` was tested, and the inhibition was 7.68% (inactive).

In the case of `COC(C[C@@H]1O[C@@H]1C(=O)[C@@H](C)OCc1ccccc1)OC`, the inhibition is reported as 13.7% (inactive).

`O=C(NCc1cc(C(F)(F)F)cc(C(F)(F)F)c1)C1CC(c2cccc(F)c2)=NO1` (configuration not stated) was tested, and the inhibition was 2.58% (inactive).

In the case of `CCO[C@@H]1OC(C(=O)NC2CC2)=C[C@H](C)[C@H]1CCCO`, the inhibition is reported as -10.3% (inactive).

With `O=C(O)C1=C[C@H](c2cccs2)C[C@H](OCCCCO)O1` the inhibition was 5.69% (inactive).

In the case of `C/C=C\C=C\C(=O)N1CC2(CC(c3cccc(NC(=O)/C(C)=C\C)c3)=NO2)C[C@H]1C(N)=O` (some centres not stated), the inhibition is reported as -0.91% (inactive).

For `COc1ccc(C(CC(=O)N2CCN(c3ccccc3)CC2)c2c(O)cc(OC)cc2OC)cc1` (configuration not stated), the inhibition was 0.73% (inactive).

In the case of `CCCC(=O)Nc1cccc(-c2cn3ccsc3n2)c1`, the inhibition is reported as 3.46% (inactive).

`CC(=O)Nc1cccc(-c2cnc3ccccc3n2)c1` was tested, and the inhibition was 13.8% (inactive).

For `Cc1nc(C(=O)Nc2ccc(Cl)cc2)sc1C1(C)CC(c2ccccc2)=NO1` (configuration not stated), the inhibition was 7.11% (inactive).

`CCOC(=O)/C=C/CN(C(=O)OC(C)(C)C)S(=O)(=O)N1CC=CC1` was tested, and the inhibition was -3.8% (inactive).

With `C=CCOC(=O)C1=C[C@H](c2ccc(Br)cc2)C[C@H](OCCCCO)O1` the inhibition [1] was 3.33%.

With `O=C1CC2(CCCC2)Oc2ccc(Cl)cc21` the inhibition was 2.74% (inactive).

`CCO[C@H]1OC(C(=O)N2CCN(Cc3ccccc3)CC2)=C[C@@H](c2cn(C(C)=O)c3ccccc23)[C@@H]1CCCO` was tested, and the inhibition was 77% (inactive) and the inhibition [1] was 8.54%.

With `COc1ccc(C[C@H]2CN3C(=NC[C@H]3C)N2CCNC(=O)CCC2CCCCC2)cc1` the inhibition was 6.01% (inactive).

In the case of `C#CCOCCOCCOCCNc1nc(N2CCN(C(=O)[C@H](C(C)C)n3cc(CCO)nn3)CC2)nc(N2CCN(C(=O)[C@H](C(C)C)n3cc(CCO)nn3)CC2)n1`, the inhibition is reported as -12.1% (inactive).

In the case of `CC(Sc1nc2c([nH]c3ccccc32)c(=O)n1C)c1ccccc1` (configuration not stated), the inhibition is reported as -7.85% (inactive).

In the case of `O=C(Nc1ccccc1)c1ccccc1NC(=O)C(F)(F)F`, the inhibition is reported as 8.91% (inactive).

`Cc1ccc(-c2cc(=O)c3ccc(F)cc3[nH]2)cc1` was tested, and the inhibition was -13.2% (inactive).

In the case of `CCOC(=O)c1cccc(NC(=O)c2ccc(F)cc2F)c1`, the inhibition is reported as -9.66% (inactive).

For `C#Cc1ccc([C@@H]2C=C(C(=O)O)O[C@H](OCCCCO)C2)cc1`, the inhibition was -5.63% (inactive).

In the case of `CCCCN1C(N)=NC[C@@H]1Cc1ccccc1`, the inhibition is reported as -9.09% (inactive).

In the case of `c1ccc(-c2ccnc3nc(-n4cccc4)nn23)cc1`, the inhibition is reported as -3.61% (inactive).

For `CC1(C)S[C@@H]2[C@H](NC(=O)COc3ccccc3)C(=O)N2C1C(=O)OCc1ccccc1` (some centres not stated), the inhibition was 5.36% (inactive).

In the case of `NC(=O)C1=C[C@H](c2csc3ccccc23)C[C@H](OCc2ccc(CO)cc2)O1`, the inhibition is reported as -63% (inactive).

In the case of `Cc1nc(-c2ccccc2)sc1C1(C)CC(c2cccnc2)=NO1` (configuration not stated), the inhibition is reported as 1.85% (inactive).

For `Cc1cn(C)c(=O)n(C)c1=O`, the inhibition was -2.57% (inactive).

`COC(C[C@@H](O)[C@H](C)[C@H](O)COCc1ccccc1)OC` was tested, and the inhibition was 2.05% (inactive).

With `c1ccc(-c2cn3cccnc3n2)cc1` the inhibition was 70% (active) and the inhibition [1] was 81.6%.

`COCc1cc(=O)[nH]c2cc(NC(=O)C(F)(F)F)c(C)cc12` was tested, and the inhibition was 39.2% (active) and the inhibition [1] was 46.2%.

For `C#CCOCCOCCOCCNc1nc(N2CCN(C(=O)[C@H](CCC(=O)O)n3cc(C(N)CO)nn3)CC2)nc(N2CCN(C(=O)[C@H](CCCCN)n3cc(C(N)CC(C)C)nn3)CC2)n1` (some centres not stated), the inhibition was 12.9% (inactive).

In the case of `CCC(C)[C@@H](C(=O)N1CCNCC1)n1cc(CCCCN)nn1` (some centres not stated), the inhibition is reported as -10% (inactive).

With `COP1(=O)C[C@@H](O)[C@@H](O)[C@@H](COCc2ccccc2)O1` (some centres not stated) the inhibition was 11.1% (inactive).

`CCn1c(=N)c(S(=O)(=O)c2ccc(F)cc2)cc2c(=O)n3ccccc3nc21` was tested, and the inhibition was -13.4% (inactive).

With `CCCc1cc(=O)oc2c(C)c(O)c(CN3CCCCC3)cc12` the inhibition was 125% (inactive) and the inhibition [1] was 66.6%.

For `COC(=O)CCCC1=CC2=CC(=O)C(C)(OC(=O)c3cccs3)C(=O)C2=CN1c1cccc(C#N)c1` (configuration not stated), the inhibition was -9.55% (inactive).

In the case of `C=CC1C(OC2OC(CO)C(O)C(O)C2O)OC=C(C(=O)OC)C1CC1CC(=O)CC(CC(=O)CCc2ccc(O)cc2)O1` (configuration not stated), the inhibition is reported as 3.85% (inactive).

In the case of `CC(=O)Nc1sc2c(c1C(c1cccc(F)c1)N1CCN(CCO)CC1)CCCC2` (configuration not stated), the inhibition is reported as -13.5% (inactive).

From PubChem BioAssay AID1532 (PCMD, 2009)
